Test [1] deals with human Peroxisome Proliferator-activated Receptor alpha (PPARa), PPARA (gene 5465) (UniProt Q07869). Nature of the test: ATG_PPARa_TRANS: Attagene TRANS-FACTORIAL HepG2 Assay for human Peroxisome Proliferator-activated Receptor alpha (PPARa) (AID 2283001). Summed up: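 Reporter transcripts quantified by RT-PCR plus capillary electrophoresis after 24 h treatment, fitted upward relative to DMSO. Cells: human HepG2 transiently carrying multiple GAL4-UAS reporter units driven by NR-Gal4 chimeras.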

Test [2] concerns the target Peroxisome proliferator-activated receptor gamma (Homo sapiens) (UniProt P37231). Briefly: ATG_PPARg_TRANS: Attagene TRANS-FACTORIAL HepG2 Assay for human Peroxisome Proliferator-activated Receptor-gamma (PPARg) (AID 2283007). The method in brief: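 After 24 h of chemical exposure, transfected HepG2 cells carrying PPARγ-Gal4 chimera reporter constructs are lysed for RNA. Reporter transcripts are measured by RT-PCR and capillary electrophoresis with fluorescent labelling, and gain of signal is fitted versus DMSO.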

For test [3], the target named is Nuclear receptor subfamily 1 group I member 2 (Homo sapiens) (UniProt O75469). Nature of the test: ATG_PXR_TRANS: Attagene TRANS-FACTORIAL HepG2 Assay for human Pregnane X Receptor (PXR) (AID 2283008). Summed up: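 Trans-factorial format: exogenous NR-Gal4 fusion activity, not endogenous factor, in transfected human HepG2 liver cells. After 24 h dosing, RNA isolated, reverse-transcribed, amplified and resolved by capillary electrophoresis; induction scored versus DMSO.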

The target of test [4] is human RAR-related Orphan Receptor beta (RORb), RORB (gene 6096) (UniProt Q92753). Briefly: ATG_RORb_TRANS: Attagene TRANS-FACTORIAL HepG2 Assay for human RAR-related Orphan Receptor beta (RORb) (AID 2283010). The method in brief:
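Read-out is reporter mRNA induction, quantified by RT-PCR with fluorescent capillary electrophoresis, 24 h post-dose in transiently transfected HepG2 expressing exogenous NR-Gal4 chimera. Activity fitted upward versus DMSO.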

The target of test [5] is human RAR-related Orphan Receptor gamma (RORg), RORC (gene 6097) (UniProt P51449). Briefly: ATG_RORg_TRANS: Attagene TRANS-FACTORIAL HepG2 Assay for human RAR-related Orphan Receptor gamma (RORg) (AID 2283011). The method in brief:
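HepG2 cells transiently transfected with GAL4-UAS reporter units and chimeric RORg-Gal4 construct; after 24 h chemical exposure, reporter mRNA measured by RT-PCR with fluorescent capillary electrophoresis, gain of signal fitted against DMSO.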

Test [6] addresses Retinoic acid receptor RXR-alpha (Homo sapiens) (UniProt P19793). Nature of the test: ATG_RXRa_TRANS: Attagene TRANS-FACTORIAL HepG2 Assay for human Retinoid X Receptor alpha (RXRa) (AID 2283012). Summed up:
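TRANS format reporting activity of exogenous RXRa-Gal4 chimera in transiently transfected HepG2, 24 h exposure. Reporter transcripts quantified by RT-PCR with capillary electrophoresis, with gain of signal scored relative to DMSO.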

The target in test [7] is human Retinoid X Receptor beta (RXRb), RXRB (gene 6257) (UniProt P28702). Briefly: ATG_RXRb_TRANS: Attagene TRANS-FACTORIAL HepG2 Assay for human Retinoid X Receptor beta (RXRb) (AID 2283013). The method in brief: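 Readout is reporter transcript induction after 24 h dosing. It is measured by RT-PCR of total RNA followed by fluorescent capillary electrophoresis. HepG2 liver cells carry transfected multiple reporter units driven by an exogenous RXRb-Gal4 fusion; activity is relative to DMSO.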

Test [8] deals with human Thyroid Receptor alpha (THRa1), THRA (gene 7067) (UniProt P10827). Briefly: ATG_THRa1_TRANS: Attagene TRANS-FACTORIAL HepG2 Assay for human Thyroid Receptor alpha (THRa1) (AID 2283014). The method in brief: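 HepG2 cells transiently transfected with chimeric NR-Gal4 and GAL4-UAS reporter units, dosed 24 h. Reporter mRNA quantified by RT-PCR, fluorescent labeling, HpaI digestion and capillary electrophoresis; gain-of-signal fit versus DMSO.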

For test [9], the target named is Retinoic acid receptor alpha (Homo sapiens) (UniProt P10276). Briefly: ATG_RARa_TRANS: Attagene TRANS-FACTORIAL HepG2 Assay for human Retinoic Acid Receptor alpha (RARa) (AID 2283005). Summed up:
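Reporter transcripts, measured by RT-PCR with fluorescent labeling and capillary electrophoresis after 24 h dosing, reflect activity of an exogenous human RARa–GAL4 fusion in transiently transfected HepG2. Fitted for increase relative to DMSO.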

For test [10], the target named is human Retinoic Acid Receptor gamma (RARg), RARG (gene 5916) (UniProt P13631). Nature of the test: ATG_RARg_TRANS: Attagene TRANS-FACTORIAL HepG2 Assay for human Retinoic Acid Receptor gamma (RARg) (AID 2283009). The method in brief:
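Transactivation of exogenous RARg-Gal4 fusion measured as reporter transcript induction after 24 h in transfected HepG2 cells. RNA reverse-transcribed, amplified, fluorescently labeled and resolved by capillary electrophoresis; increase relative to DMSO.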

Test [11] concerns the target human Peroxisome Proliferator-activated Receptor delta (PPARd), PPARD (gene 5467) (UniProt Q03181). Briefly: ATG_PPARd_TRANS: Attagene TRANS-FACTORIAL HepG2 Assay for human Peroxisome Proliferator-activated Receptor delta (PPARd) (AID 2283002). Summed up:
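Read-out is induced reporter mRNA, quantified by RT-PCR with fluorescent labelling and capillary electrophoresis after 24 h dosing. Cells are HepG2 transiently carrying multiple GAL4-UAS reporter units driven by exogenous NR-GAL4 chimeras; DMSO serves as baseline.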

Results filed as inconclusive are left out. Activity calls are given as the source filed them. How the source made its calls: active means hit-call score of the fitted dose curve at least 0.9, where 1 is the maximum; inconclusive means response in the unintended direction; inactive means score below 0.9.

human Peroxisome Proliferator-activated Receptor delta (PPARd), PPARD (gene 5467), sequence (Q03181 whole entry, looked up, the tested form may be a part): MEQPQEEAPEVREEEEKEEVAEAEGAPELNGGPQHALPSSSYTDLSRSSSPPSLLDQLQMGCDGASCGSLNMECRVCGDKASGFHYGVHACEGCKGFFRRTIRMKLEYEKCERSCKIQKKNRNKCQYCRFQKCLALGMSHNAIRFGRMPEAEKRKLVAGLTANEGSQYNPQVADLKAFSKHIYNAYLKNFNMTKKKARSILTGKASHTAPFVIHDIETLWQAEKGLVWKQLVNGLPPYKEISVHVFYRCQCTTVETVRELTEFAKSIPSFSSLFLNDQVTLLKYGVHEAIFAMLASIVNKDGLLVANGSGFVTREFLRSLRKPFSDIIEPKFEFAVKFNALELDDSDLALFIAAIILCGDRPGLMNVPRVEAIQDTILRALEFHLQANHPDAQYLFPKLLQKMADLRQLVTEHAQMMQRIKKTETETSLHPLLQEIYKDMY
human Retinoic Acid Receptor gamma (RARg), RARG (gene 5916), sequence (P13631 whole entry, looked up, the tested form may be a part): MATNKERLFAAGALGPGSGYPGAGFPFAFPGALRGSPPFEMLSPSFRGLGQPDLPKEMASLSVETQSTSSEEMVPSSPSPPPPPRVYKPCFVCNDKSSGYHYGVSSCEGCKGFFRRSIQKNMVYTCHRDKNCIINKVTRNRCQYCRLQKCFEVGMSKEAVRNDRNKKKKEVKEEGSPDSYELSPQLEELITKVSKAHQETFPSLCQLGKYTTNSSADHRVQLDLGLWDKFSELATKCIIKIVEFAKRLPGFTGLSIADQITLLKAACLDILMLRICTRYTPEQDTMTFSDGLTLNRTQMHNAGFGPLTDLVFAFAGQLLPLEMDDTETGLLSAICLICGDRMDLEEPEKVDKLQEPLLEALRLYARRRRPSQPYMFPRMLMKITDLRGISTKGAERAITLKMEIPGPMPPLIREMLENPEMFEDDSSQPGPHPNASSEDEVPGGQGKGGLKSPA
Retinoic acid receptor RXR-alpha (Homo sapiens), sequence (P19793 whole entry, looked up, the tested form may be a part): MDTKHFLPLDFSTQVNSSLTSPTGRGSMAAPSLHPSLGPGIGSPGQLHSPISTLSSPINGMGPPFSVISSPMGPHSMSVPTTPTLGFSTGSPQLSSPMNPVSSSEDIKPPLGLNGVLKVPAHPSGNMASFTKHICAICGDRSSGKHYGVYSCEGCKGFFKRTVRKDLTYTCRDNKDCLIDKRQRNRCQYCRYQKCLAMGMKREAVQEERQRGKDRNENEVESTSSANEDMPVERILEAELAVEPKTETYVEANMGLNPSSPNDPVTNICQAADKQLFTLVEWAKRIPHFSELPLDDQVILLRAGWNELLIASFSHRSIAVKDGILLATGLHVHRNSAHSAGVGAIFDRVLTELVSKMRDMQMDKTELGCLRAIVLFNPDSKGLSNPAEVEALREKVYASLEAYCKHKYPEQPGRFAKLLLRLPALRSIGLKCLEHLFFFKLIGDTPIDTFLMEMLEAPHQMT
human Retinoid X Receptor beta (RXRb), RXRB (gene 6257), sequence (P28702 whole entry, looked up, the tested form may be a part): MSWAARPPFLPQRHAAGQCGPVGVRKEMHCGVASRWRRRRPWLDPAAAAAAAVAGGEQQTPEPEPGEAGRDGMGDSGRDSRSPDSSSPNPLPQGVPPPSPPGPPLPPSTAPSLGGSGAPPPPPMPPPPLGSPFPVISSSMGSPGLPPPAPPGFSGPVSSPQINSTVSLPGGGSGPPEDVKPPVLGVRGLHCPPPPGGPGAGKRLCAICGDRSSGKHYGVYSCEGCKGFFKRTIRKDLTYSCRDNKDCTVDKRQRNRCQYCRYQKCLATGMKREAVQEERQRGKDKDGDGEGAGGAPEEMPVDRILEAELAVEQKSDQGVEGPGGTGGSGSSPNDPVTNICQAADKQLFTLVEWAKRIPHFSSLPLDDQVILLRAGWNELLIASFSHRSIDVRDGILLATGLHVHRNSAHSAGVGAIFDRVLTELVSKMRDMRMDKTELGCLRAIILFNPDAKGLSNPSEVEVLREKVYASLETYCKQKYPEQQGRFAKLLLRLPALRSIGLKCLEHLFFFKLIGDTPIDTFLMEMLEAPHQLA
human Thyroid Receptor alpha (THRa1), THRA (gene 7067), sequence (P10827 whole entry, looked up, the tested form may be a part): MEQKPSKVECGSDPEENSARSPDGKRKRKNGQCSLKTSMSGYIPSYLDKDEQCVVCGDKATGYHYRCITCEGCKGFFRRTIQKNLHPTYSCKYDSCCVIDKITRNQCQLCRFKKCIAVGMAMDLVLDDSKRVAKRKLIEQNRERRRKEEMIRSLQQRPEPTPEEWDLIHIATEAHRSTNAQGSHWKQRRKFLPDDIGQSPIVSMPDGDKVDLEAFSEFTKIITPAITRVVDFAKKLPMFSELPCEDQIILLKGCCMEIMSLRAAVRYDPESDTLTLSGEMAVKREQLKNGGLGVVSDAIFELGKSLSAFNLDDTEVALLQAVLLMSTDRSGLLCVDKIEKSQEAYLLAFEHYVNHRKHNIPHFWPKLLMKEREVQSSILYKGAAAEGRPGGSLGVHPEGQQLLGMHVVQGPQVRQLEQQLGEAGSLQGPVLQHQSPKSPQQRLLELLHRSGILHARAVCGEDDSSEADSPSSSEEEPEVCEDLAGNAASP
Retinoic acid receptor alpha (Homo sapiens), sequence (P10276 whole entry, looked up, the tested form may be a part): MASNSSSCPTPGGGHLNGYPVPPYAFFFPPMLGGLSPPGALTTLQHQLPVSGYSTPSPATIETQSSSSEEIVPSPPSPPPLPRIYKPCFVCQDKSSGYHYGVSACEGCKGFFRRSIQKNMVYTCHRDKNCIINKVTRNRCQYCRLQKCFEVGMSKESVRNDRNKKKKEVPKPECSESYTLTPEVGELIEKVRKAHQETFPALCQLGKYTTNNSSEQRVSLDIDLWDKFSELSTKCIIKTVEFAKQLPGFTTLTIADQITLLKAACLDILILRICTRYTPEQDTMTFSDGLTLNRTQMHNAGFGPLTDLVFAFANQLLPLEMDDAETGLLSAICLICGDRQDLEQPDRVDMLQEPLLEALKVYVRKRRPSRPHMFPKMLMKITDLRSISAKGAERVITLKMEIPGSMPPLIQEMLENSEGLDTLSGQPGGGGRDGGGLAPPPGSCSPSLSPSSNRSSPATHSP
human Peroxisome Proliferator-activated Receptor alpha (PPARa), PPARA (gene 5465), sequence (Q07869 whole entry, looked up, the tested form may be a part): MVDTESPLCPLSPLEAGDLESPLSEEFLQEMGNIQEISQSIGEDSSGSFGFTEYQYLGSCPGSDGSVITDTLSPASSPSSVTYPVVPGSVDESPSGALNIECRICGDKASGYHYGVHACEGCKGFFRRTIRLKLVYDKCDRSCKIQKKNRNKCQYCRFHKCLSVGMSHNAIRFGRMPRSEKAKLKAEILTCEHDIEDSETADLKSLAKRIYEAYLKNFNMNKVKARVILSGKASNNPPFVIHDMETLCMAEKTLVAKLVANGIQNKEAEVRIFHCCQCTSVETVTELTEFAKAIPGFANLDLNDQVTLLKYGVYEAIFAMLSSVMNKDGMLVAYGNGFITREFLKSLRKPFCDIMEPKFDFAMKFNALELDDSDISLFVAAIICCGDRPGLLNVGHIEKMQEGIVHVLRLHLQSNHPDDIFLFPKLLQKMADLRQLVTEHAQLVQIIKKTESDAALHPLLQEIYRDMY
Peroxisome proliferator-activated receptor gamma (Homo sapiens), sequence (P37231 whole entry, looked up, the tested form may be a part): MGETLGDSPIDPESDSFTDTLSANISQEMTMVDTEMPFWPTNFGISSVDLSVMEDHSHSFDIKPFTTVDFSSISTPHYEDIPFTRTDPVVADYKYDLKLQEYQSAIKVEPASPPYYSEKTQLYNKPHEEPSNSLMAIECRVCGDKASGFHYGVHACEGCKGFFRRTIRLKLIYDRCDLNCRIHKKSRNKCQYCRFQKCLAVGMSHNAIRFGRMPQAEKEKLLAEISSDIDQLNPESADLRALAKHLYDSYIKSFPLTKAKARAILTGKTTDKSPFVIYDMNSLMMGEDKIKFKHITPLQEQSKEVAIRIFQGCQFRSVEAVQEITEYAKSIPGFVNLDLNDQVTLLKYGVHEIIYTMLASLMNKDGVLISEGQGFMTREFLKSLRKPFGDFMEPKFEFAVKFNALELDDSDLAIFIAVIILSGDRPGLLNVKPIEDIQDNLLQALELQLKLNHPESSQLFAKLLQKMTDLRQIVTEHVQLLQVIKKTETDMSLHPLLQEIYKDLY
human RAR-related Orphan Receptor beta (RORb), RORB (gene 6096), sequence (Q92753 whole entry, looked up, the tested form may be a part): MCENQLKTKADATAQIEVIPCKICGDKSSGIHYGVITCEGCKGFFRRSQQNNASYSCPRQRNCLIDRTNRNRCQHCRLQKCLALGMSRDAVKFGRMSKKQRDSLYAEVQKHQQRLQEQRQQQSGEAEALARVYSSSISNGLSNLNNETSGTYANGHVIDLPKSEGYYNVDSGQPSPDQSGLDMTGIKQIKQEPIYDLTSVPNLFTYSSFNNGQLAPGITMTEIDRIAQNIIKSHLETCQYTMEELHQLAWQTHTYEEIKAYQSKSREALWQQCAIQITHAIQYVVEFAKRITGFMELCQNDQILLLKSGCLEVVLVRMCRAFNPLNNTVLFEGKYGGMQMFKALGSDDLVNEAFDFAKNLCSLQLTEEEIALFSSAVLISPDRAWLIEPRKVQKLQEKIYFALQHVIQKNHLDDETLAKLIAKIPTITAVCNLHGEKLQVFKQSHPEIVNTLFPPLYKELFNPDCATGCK
Nuclear receptor subfamily 1 group I member 2 (Homo sapiens), sequence (O75469 whole entry, looked up, the tested form may be a part): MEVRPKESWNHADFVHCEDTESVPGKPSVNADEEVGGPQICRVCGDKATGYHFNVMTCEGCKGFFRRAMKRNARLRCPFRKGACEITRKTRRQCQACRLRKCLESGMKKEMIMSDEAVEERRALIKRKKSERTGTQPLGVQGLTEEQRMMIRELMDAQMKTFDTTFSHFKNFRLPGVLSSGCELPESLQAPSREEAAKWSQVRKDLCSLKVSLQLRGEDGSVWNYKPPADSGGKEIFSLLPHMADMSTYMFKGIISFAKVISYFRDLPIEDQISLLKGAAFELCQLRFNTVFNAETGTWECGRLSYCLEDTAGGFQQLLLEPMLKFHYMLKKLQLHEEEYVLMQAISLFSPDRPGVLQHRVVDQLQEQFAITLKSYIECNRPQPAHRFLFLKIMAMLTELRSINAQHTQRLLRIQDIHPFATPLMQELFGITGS

For `N#CCCNCCC#N`, the outcome in test [1], in test [2], in [3], in test [4], in [5] and in test [6] was inactive. Further, the compound was called inactive in test [7].

Regarding `CCOc1ccc(NC(C)=O)cc1`, the call in test [1], in [2], in [3], in test [4], in test [5] and in [6] was inactive. In addition, in test [8], the outcome was inactive.

Regarding `CCc1cccc(O)c1`, the outcome in test [1], in test [2], in test [3], in [4], in test [5] and in test [6] was inactive. The result in test [8] was inactive.

With `C=CCCCCCCCCC(=O)OCC`, the compound was classed as inactive in test [1], in [3], in test [6] and in [8]. Further, the results for the AC50 in test [2] and in test [7] were 55.9 µM (active) and 100 µM (active), respectively.

Consider `CC(CCO)CC(C)(C)C` (stereo unspecified), for which the call in test [1], in [9], in test [3], in [10], in test [4] and in test [6] was inactive. Also, the outcome in [7] was inactive.

In the case of `NS(=O)(=O)c1cc(C(=O)O)c(NCc2ccco2)cc1Cl`, the call in test [1], in test [11], in [3], in test [4], in test [5] and in test [8] was inactive.

As for `C/C=C(\C)C(=O)OC/C=C(\C)CCC=C(C)C`, the compound was called inactive in test [1], in test [11], in test [3] and in [8]. The AC50 in [6] is 30.7 µM (active); in test [7] it was 4.63 µM (active).

Regarding `O=c1cc[nH]cc1`, the call in test [1], in test [11], in test [5], in [6], in [7] and in test [8] was inactive.

`O=C(C=Cc1ccccc1)OCCCc1ccccc1`: the call in [1], in [9], in [10], in test [4] and in [6] was inactive. For the same compound, the figures for the AC50 in test [3] and in test [7] were 22.5 µM (active) and 66.6 µM (active), respectively.

Turning to `C=C(C)CCCC(C)CCO` (stereo unspecified), the call in test [1], in test [6], in test [7] and in test [8] was inactive. Moreover, the AC50 is 41.9 µM (active) in test [2] and 9.99 µM (active) in test [3].

In the case of `CCCCCCCCOC(=O)c1ccc(O)cc1`, the compound was called inactive in test [1], in test [9], in [3] and in test [10]. Besides, in [7], the AC50 is 11.1 µM (active).

`O=C(OCc1ccccc1)c1ccccc1O`: the compound was classed as inactive in [1], in [11], in [4], in test [6] and in [8]. In addition, the AC50 in test [3] was 62.7 µM (active); in test [7], 50.1 µM (active).

As for `CCOCC(C)O` (stereo unspecified), the compound was classed as inactive in test [1], in [11] and in test [5].

With `CCCCCCCCCOS(=O)(=O)O`, the call in test [1] and in test [3] was inactive. Besides, the AC50 in test [2] was 30.6 µM (active).

In the case of `CCCCCCCCCO`, the result in test [1], in test [2], in test [3], in test [6] and in test [7] was inactive.

As for `CCCCOCC(C)OCC(C)O` (stereo unspecified), the result in [1], in test [11], in test [3], in [4], in [5] and in test [8] was inactive.

For `c1ccc(Cc2ccccc2)cc1`, the compound was classed as inactive in [1], in [2], in [3], in test [4], in [6] and in test [7]. For the same compound, the result in test [8] was inactive.

Take `CC1=CC[C@@H]2C[C@H]1C2(C)C`: the call in test [1], in test [11], in [4], in [6] and in test [8] was inactive.

Turning to `CC(C)=CCCC(C)=CC(=O)O`, the call in [1], in [3], in test [5] and in test [7] was inactive. The half-maximal activity concentration (AC50) in test [2] was 57.3 µM (active).

These data come from PubChem BioAssay (EPA / NIEHS).
